Experimental data reported in PubChem BioAssay (NCATS).
Records with an inconclusive call do not appear. Active and inactive are the calls of the source. Calls follow the shape of the dose curve; as a rule, active = well fitted curve in either direction with a large enough effect (not every such curve was filed as active); inconclusive = small, poorly fitted or top-dose-only effect, or another doubt; inactive = flat fitted curve, though single readings scatter.

test: AP1 Signaling Pathway (AID 357); details: ME-180 (cervical carcinoma) AP-1-bla reporter, EGF-induced, beta-lactamase ratio, 5 h; at 17.2 µM (top of the series) unless noted
How it was run: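 Titration-series screen for positive or negative modulators of EC50 EGF-induced signaling in ME-180 cells carrying an AP-1-driven beta-lactamase reporter. After 5 hours at 37 degrees Celsius, CCF4 460nm/530nm emission ratio gave %Activity; AC50 values derived.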
% is scaled to controls: 0 for no effect and ±100 for the full control effect.

Activity change, negative = inhibition, inactive:
Cc1ccc(/C=c2\sc3n(c2=O)CN(c2ccc(Br)cc2)CN=3)o1 25.9%, CCOC(=O)c1c(CN2CCN(CCO)CC2)n(C)c2cc(Br)c(OC)cc12 19.8%, CCc1nc2c(sc3nc(N4CCOCC4)c4c(c32)CC(C)(C)OC4)c(=O)o1 3.92%, CCOC(=O)c1cc(CC)sc1NC(=O)C1CC1 -23.9%, O=C1C2ON(c3ccccc3)C(c3cccnc3)C2C(=O)N1c1ccccc1 (stereo not drawn) -5.35%, NC(=O)C(c1ccccc1)C1CCCC1 (stereo not drawn) -5.55%, CCCC1C(c2ccc(OC)cc2)C(C#N)(C#N)C2(C#N)CC1(N)NC2=O (stereo not drawn) 7.74%, CCN(CC)S(=O)(=O)c1ccc2c(c1)c(C(=O)O)cn2C -6.47%, CC(NC(=O)Nc1nccs1)(C(F)(F)F)C(F)(F)F 4.62%, N#C/C(C(=O)N1CCOCC1)=C1/SC(Cc2ccccc2)C(=O)N1c1ccccc1 (stereo not drawn) 6.74%, COc1ccccc1C1C(C#N)=C(N)Oc2cc(C)n(Cc3ccccn3)c(=O)c21 (stereo not drawn) -12.5%, Cc1cc(C)c(C#N)c(OCC(=O)c2ccccc2)n1 -15.4%, CC(=O)C1=C(O)C(=O)N(c2ccc(Br)cn2)C1c1ccccc1F (stereo not drawn) -1.6%, Cn1ncc(N=Cc2ccccc2O)c1C(=O)Nc1ccccc1 -7.55%, CN(C)CCCNCCCCNC(=O)/C=N/O 5.81%, COc1ccc(C(=O)NCC(=O)n2nc(C)cc2C)cc1OC 6.38%, Cc1ccc(-c2ccccc2NC(=O)C2C3C=CC(C3)C2C(=O)O)o1 (stereo not drawn) -3.25%, CCOc1nnnc2c1sc1nc(N3CCOCC3)c3c(c12)CC(C)(C)OC3 -7.69%, O=C(O)CCCCCN1C(=O)CCC1=O 13.2%, C=CCn1c(=S)[nH]c2ccccc2c1=O -3%, N#CC1=C(C=Nc2ccccc2O)CCC1 12.3%, COC(=O)c1sccc1NC(=O)c1c(C)cc(=O)oc1C 9.11%, COc1ccccc1N1CCN(CCOc2c(OC)cccc2OC)CC1 12.4%
